Assay results published in PubChem BioAssay AID595 (National Center for Advancing Translational Sciences (NCATS), 2007).
The whole screen tested about 71,000 compounds, of which about 310 (0.44%) were called active. Not shown: some 5% with an inconclusive outcome. This is one part of a sample in which actives are shown more often than they occur. Values without a mark were called inactive. Calls come from the whole dose curve; as a rule, active = well fitted curve in either direction with a large enough effect; inconclusive = small, poorly fitted or top-dose-only effect, or another doubt; inactive = flat fitted curve, though single readings scatter.

System: Hsp90 C-terminal peptide / TPR2A (Hop) interaction, human
Assay: qHTS Assay for Disrupters of an Hsp90 Co-Chaperone Interaction
Details: AlphaScreen TPR2A-His6 binding biotin-Hsp90 C-terminal peptide; series mostly up to 57 µM; activity change, negative = inhibition: at the top concentration
Text: NIH Chemical Genomics Center [NCGC]
NIH Molecular Libraries Screening Centers Network [MLSCN]
Hsp90 (heat shock protein 90) is the essential molecular chaperone and it accounts for 1-2% of all cytosolic proteins and is critical for the activity of diverse cellular proteins that are involved in a variety of cellular processes, including development, cell cycle, and steroid hormone signaling. Its client proteins include signaling kinases such as IGF1R, Akt, v-Src, Raf-1; regulators of cell survival such as Bcr-Abl; and transcription factors such as mutated p53, estrogen and progesterone receptors. Hsp90 has emerged as an important target for cancer treatment due to its essential role in maintaining transformation and regulating the function of oncogenic signaling proteins.
The in vivo function of Hsp90 is regulated by the binding and hydrolysis of ATP at its N-terminal. Geldanamycin binds to ATP site and inhibit Hsp90 function. Geldanamycin and its analogues are under clinical trials in cancer patients.
This domain contains the binding site for tetratricopeptide repeat (TPR) domains on HOP (Hsp Organizing Protein). TPR is a structural motif used by a significant number of cochaperones by which the in vivo function of Hsp90 is regulated. TPR2A on HOP binds specifically to MEEVD motif of the C-terminal of Hsp90.
A homogeneous AlphaScreen is developed to assess the interaction between TPR2A and MEEVD motif of the C-terminal of Hsp90 by using the isolated TPR2A domain and a synthesized 20mer Hsp90 C terminal peptide. AlphaScreen is two bead-based proximity-dependent chemical energy transfer luminescent assay platform. TPR2A-His-6 and biotinylated Hsp90 C terminal peptide will bring streptavidin donor beads and nickel chelate acceptor beads to a proximity range (less than 200 nm), and subsequently lead a chemical luminescent reaction upon exciting donor beads with 680 nm laser. Inhibition of TPR2A and MEEVD motif interaction by small molecules could attenuate or abolish this chemical luminescent reaction.
Counter screening: Biotinylated-His-6 (PerkinElmer) can be utilized as a counter screen, as it serves as a linker to bring streptavidin beads and nickel chelate beads together. The counter screen can exclude alpha screen platform false positives due to small molecules being metal chelators, biotin analogues and imidazole analogues, or due to interfering with oxygen release from donor beads. Such an assay should be utilized to qualify any activity observed in this screen.
NCGC Assay Protocol Summary:
The assay was performed on 1536-well white plate (untreated solid bottom). Liquids were dispensed by 1536-well plate washer (Kalypsys, San Diego, CA). Plates were read on EnVision (PerkinElmer, Boston, MA).TPR2A-His6 was produced using a bacteria expression system and purified using a well developed method (Ghosh et al., 2000). Hsp90 C terminal 20-mer peptide with or without an N-terminal biotin group are synthesized using automated solid phase synthesis by the Yale Keck facility. The composition of assay buffer was (in mM) 25 HEPES, 100 KCl, 2 MgCl2 and 2 DTT; 0.1% BSA and 0.01% Tween-20. TPR2A-His6 binding to biotin-Hsp90 will bring streptavidin donor beads and nickel chelate acceptor beads (PerkinElmer) together and can be measured by Alpha reading by EnVision (PerkinElmer). Free Hsp90 blocks biotin-Hsp90 binding to TPR2 and serves as a positive control in the current asssay.
The assay was performed at room temperature. All compounds were screened as titrations from […] to 46 uM final concentration. The assay was performed in 1536-well format plates (untreated white solid bottom, Corning Inc.) as follows:
Sequence,Parameter,Value,Description
1,Reagent,3 uL TPR2A-His6,Final concentration was 5nM
2,Compound,23 nL,Final titration was from 0.7 nM to 46 uM
3,Time,15 minutes,Room temperature
4,Reagent,1 uL biotin-Hsp90,With and without free Hsp90. Final concentration was 10 nM for biotin-Hsp90 and 10uM for free Hsp90.
5,Time,1 hour,Room temperature
[…]
% is set by controls: 0 for no effect and ±100 for the full control effect; potency is the fitted concentration of half-maximal effect.

SMILES	activity change, negative = inhibition	Potency
COc1ccc(CC(=O)Nc2ccc3c(c2)CCC3)cc1S(=O)(=O)N1CCOCC1	-4.91%	
COC(=O)[C@@]1(Cc2ccccc2)[C@H]2c3cc(C(=O)N(C)C)n(CCSCCO)c3C[C@H]2CN1C(=O)c1ccccc1	-2.28%	
COC(=O)c1c(NC(=O)CSc2nc3c(c(=O)n(C)c(=O)n3C)n2C(C)C)sc(C)c1C	-2.6%	
CCCn1c(-c2ccc(F)cc2)nc2c(NC3CCN(Cc4ccccc4)C3)nc(C)nc21 (stereo unspecified)	-16.3%	
O=C(Nc1c2c(nn1-c1ccc(F)cc1)CS(=O)C2)C12CC3CC(CC(C3)C1)C2 (stereo unspecified)	-1.88%	
c1ccc(Oc2ccccc2)cc1	-0.703%	
O=c1cc(-c2ccc(O)c(O)c2)oc2cccc(O)c12	-19.6%	
CC(=O)CCS(=O)(=O)c1ccc(C)c(C)c1	-3.12%	
CN1C(=O)C[C@H](c2ccccc2)C1=O	-0.092% [at 26 µM]	
Cn1cc(-c2nc3cncnc3n(-c3ccccc3)c2=O)c2ccccc21	12.7%	
CC(C)[C@@H](CC(=O)N[C@@H]1CCNC[C@H]1C(=O)N[C@H](CC(=O)N[C@@H](CCC(=O)O)CC(=O)O)Cc1ccccc1)NC(=O)C[C@H](CO)NC(=O)[C@@H]1CNCC[C@H]1N	-13.9%	
CC(C)c1cc(CN(C)C)c(O)c(C(C)(C)C)c1	1.81% [at 11 µM]	
CC(C)NC(=O)N1CC[C@@]2(CCCN(C(=O)c3ccco3)C2)C1	1.72%	
CC1=C(C(=O)Nc2ccc(Cl)cc2)C(c2ccco2)NC(=O)N1 (stereo unspecified)	-8.22%	
OC(CCl)CCl	-5.37%	
O=C(NCCc1ccco1)c1nn(Cc2ccccc2)c(=O)c2ccccc12	1.8%	

SMILES	activity change, negative = inhibition	Potency
COC(=O)C(CC(=O)Nc1cc(C)ccc1C)Nc1ccccc1OC (stereo unspecified)	-6.74%	
CCCC[C@@H]1C[C@H]1C(NC(=O)c1ccc(-c2ccccc2)cc1)c1ccc(-c2ccccc2)cc1 (stereo partly specified)	-4.75%	
O=C(NCC12CC3CC(C1)CC(CNC(=O)N1CCCC1)(C3)C2)N1CCCC1	-1.73%	
CC1(CCC(=O)OC2CCCCC2)OCCO1	-2.62% [at 11 µM]	
Cc1cc(C)c2nc(N3CCCC3)c(C#N)cc2c1	3.01%	
COC(=O)[C@@H]1[C@H]2C[C@H]3c4[nH]c5cc(OC)ccc5c4CCN3C[C@@H]2C[C@@H](OC(=O)c2cc(OC)c(OC)c(OC)c2)[C@@H]1OC	-28.3%	
CCn1c(=N)c(C(=O)NCCCOC)cc2c(=O)n3cccc(C)c3nc21	-6.79%	
C[C@@H]1C[C@H]2[C@@H]3C[C@H](F)C4=CC(=O)C=C[C@@]4(C)[C@]3(F)[C@H](O)C[C@]2(C)[C@@]1(O)C(=O)CO	-3.15% [at 26 µM]	
COc1ccccc1CCn1c(=O)c(-c2cn(C)c3ccccc23)nc2cncnc21		631 nM [activator] (active)
COc1ccc(C(=O)N2CCC3(CC2)CCN(c2ccccn2)CC3)cc1	2.71%	
Cc1ccc(S(=O)(=O)Nc2ccccc2CNc2c(C)n(C)n(-c3ccccc3)c2=O)cc1	-1.54%	
Cc1nc2cnc(N3CCNCC3)nc2n(CCc2ccccc2)c1=O	-7.4%	
COc1ncc2nc(-c3ccc(Cl)cc3)c(=O)n(-c3ccccc3)c2n1	-0.152%	
Cc1ccc(S(=O)(=O)C(C#N)c2nc3ccccc3nc2N2CCCC2)cc1C (stereo unspecified)	-13.2%	
CCCS(=O)(=O)N1CCC(C(=O)NCCCN(C)Cc2ccccc2)CC1	2.07%	
